From the supplement of paper PMC10849652
The full data set covers some 8,800 targets. This sample favours those with a hit. About 0.5% of all pairs of compound and target were hits.

How the values were obtained:
Assay in all cases: log2 fold change, soluble protein after heating vs DMSO (PISA); higher = thermal stabilisation; K562 lysate, 10 uM; active = over 0.2 and 3.5 SD of the protein, either way, in both replicates (recomputed)
nilotinib = compound: Cc1cn(-c2cc(NC(=O)c3ccc(C)c(Nc4nccc(-c5cccnc5)n4)c3)cc(C(F)(F)F)c2)cn1 [nilotinib]
Summary of the method: (§1)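 Soluble protein was defined as the supernatant remaining after 21,000xg for 90 min, following pooling of heated aliquots and adjustment to 0.5% NP-40 at 4°C. Before that, crude K562 extract at 1 mg/mL protein in PBS pH 7.4 with 1 mM MgCl2 was treated with 10 μM compound for 30 min and heated for 3 min across 48°C-58°C. Quantification used TMTpro 16plex LC-MS/MS with channel sums equalised, and values are log-two fold changes in thermal stability relative to solvent controls from duplicates.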

[1] = compound: Cc1nc(Nc2n[nH]c3c2CN(C(=O)N[C@H](CN(C)C)c2ccccc2)C3(C)C)c2sccc2n1
Summary of the method: as §1

dasatinib = compound: Cc1nc(Nc2ncc(C(=O)Nc3c(C)cccc3Cl)s2)cc(N2CCN(CCO)CC2)n1 [dasatinib]
Summary of the method: as §1

[2] = compound: Cc1ncc(-c2ccnc(Nc3ccc(S(C)(=O)=O)cc3)n2)n1C(C)C
Summary of the method: as §1

[3] = compound: Cn1cc(-c2ccc3c(c2)CCN3C(=O)Cc2cccc(C(F)(F)F)c2)c2c(N)ncnc21
Summary of the method: as §1

quisinostat = compound: Cn1cc(CNCC2CCN(c3ncc(C(=O)NO)cn3)CC2)c2ccccc21 [quisinostat]
Summary of the method: as §1

tipifarnib = compound: Cn1cncc1[C@@](N)(c1ccc(Cl)cc1)c1ccc2c(c1)c(-c1cccc(Cl)c1)cc(=O)n2C [tipifarnib]
Summary of the method: as §1

[4] = compound: NC(=O)Nc1cc(-c2cccc(F)c2)sc1C(=O)N[C@H]1CCCNC1
Summary of the method: as §1

[5] = compound: NC(=O)c1cnc(N[C@@H]2CCCC[C@@H]2N)nc1Nc1cccc(-n2nccn2)c1
Summary of the method: as §1

[6] = compound: NC1(c2ccc(-c3nc4ccn5c(=O)[nH]nc5c4cc3-c3ccccc3)cc2)CCC1
Summary of the method: as §1

[7] = compound: NCC(=O)Nc1ccc(-n2nc(C(F)(F)F)cc2-c2ccc3c(ccc4ccccc43)c2)cc1
Summary of the method: as §1

vorinostat = compound: O=C(CCCCCCC(=O)Nc1ccccc1)NO [vorinostat]
Summary of the method: as §1

silmitasertib = compound: O=C(O)c1ccc2c(c1)nc(Nc1cccc(Cl)c1)c1ccncc12 [silmitasertib]
Summary of the method: as §1

[8] = compound: O=C1NC(=O)C(c2cnc3ccccn23)=C1c1cn2c3c(cc(F)cc13)CN(C(=O)N1CCCCC1)CC2
Summary of the method: as §1

entospletinib = compound: c1cn2cc(-c3ccc4cn[nH]c4c3)nc(Nc3ccc(N4CCOCC4)cc3)c2n1 [entospletinib]
Summary of the method: as §1

Measured: log2 fold change

NAA35 (UniProt Q5VZE5)
UniProt Q5VZE5, sequence (Q5VZE5 whole entry, looked up): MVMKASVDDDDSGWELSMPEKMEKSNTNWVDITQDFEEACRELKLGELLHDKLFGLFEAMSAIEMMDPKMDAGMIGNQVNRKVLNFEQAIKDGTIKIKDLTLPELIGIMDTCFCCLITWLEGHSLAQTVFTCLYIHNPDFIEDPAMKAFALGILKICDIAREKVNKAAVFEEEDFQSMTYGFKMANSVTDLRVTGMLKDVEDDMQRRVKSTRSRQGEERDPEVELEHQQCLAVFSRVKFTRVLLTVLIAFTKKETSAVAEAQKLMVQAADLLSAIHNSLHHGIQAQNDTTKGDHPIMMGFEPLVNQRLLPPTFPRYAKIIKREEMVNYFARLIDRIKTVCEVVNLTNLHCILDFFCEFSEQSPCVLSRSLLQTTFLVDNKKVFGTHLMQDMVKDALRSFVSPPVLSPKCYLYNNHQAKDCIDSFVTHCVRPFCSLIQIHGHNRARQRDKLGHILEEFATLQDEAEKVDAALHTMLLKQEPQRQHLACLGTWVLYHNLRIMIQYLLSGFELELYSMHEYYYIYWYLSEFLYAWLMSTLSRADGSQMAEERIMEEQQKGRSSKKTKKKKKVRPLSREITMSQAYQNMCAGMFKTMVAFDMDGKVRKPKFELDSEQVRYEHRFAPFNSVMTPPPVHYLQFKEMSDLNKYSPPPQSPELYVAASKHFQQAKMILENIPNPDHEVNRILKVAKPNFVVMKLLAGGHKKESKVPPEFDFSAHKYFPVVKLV
inactive: nilotinib -0.019 | [1] 0.014 | dasatinib -0.005 | [2] 0.009 | [3] 0.01 | quisinostat -0.075 | tipifarnib 0.034 | [4] 0.001 | [5] -0.035 | [6] 0.016 | [7] -0.04 | silmitasertib 0.017 | [8] 0.004 | entospletinib 0.028
active: vorinostat -0.308

NUP98 (UniProt P52948)
UniProt P52948, sequence (P52948 whole entry, looked up): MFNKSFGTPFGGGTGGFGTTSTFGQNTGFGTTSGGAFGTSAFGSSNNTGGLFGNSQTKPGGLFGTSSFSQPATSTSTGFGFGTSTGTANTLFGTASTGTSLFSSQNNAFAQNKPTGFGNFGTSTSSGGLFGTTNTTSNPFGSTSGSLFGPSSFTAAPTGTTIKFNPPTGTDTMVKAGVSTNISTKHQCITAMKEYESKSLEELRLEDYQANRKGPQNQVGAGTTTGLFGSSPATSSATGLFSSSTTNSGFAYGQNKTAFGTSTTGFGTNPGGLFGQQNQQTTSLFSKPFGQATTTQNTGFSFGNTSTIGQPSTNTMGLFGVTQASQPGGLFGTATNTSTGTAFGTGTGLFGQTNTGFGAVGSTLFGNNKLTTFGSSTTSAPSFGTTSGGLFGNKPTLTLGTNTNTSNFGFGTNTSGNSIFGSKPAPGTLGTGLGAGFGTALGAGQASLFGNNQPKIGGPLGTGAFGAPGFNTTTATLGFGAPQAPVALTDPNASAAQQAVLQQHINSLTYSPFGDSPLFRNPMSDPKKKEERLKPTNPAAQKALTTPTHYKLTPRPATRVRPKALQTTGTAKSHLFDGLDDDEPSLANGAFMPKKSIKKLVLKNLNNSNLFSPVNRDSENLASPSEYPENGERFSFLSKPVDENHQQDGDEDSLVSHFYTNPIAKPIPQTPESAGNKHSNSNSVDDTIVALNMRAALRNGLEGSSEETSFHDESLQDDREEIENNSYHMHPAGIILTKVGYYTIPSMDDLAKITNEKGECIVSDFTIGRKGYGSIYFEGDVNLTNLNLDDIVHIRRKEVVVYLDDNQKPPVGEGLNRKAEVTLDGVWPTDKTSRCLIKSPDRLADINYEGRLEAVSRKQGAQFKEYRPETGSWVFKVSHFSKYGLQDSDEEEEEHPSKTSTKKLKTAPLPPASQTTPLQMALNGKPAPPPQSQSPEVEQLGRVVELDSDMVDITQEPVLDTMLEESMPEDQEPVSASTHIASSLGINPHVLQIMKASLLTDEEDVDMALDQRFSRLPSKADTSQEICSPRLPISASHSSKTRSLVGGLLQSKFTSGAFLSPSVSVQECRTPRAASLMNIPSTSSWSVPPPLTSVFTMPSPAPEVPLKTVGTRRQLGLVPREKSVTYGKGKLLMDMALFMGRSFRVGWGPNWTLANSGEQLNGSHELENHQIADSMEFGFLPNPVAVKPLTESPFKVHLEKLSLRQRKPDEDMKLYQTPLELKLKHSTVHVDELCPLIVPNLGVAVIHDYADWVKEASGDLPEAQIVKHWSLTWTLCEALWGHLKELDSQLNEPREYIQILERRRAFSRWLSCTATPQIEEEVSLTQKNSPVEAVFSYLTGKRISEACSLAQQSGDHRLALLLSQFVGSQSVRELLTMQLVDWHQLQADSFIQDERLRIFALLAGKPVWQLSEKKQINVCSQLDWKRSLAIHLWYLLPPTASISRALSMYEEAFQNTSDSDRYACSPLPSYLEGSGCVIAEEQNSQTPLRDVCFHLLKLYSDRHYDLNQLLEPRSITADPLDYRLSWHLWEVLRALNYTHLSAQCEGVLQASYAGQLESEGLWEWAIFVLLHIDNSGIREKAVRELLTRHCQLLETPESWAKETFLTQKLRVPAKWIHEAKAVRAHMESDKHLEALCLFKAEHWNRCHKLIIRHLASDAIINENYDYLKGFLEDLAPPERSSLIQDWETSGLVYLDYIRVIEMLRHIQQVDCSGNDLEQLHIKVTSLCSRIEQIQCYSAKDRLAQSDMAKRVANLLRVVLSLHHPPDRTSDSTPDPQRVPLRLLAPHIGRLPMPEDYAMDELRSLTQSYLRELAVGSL
active: vorinostat -0.231
inactive: nilotinib -0.041 | [1] -0.017 | dasatinib -0.053 | [2] -0.008 | [3] 0.031 | quisinostat -0.049 | tipifarnib -0.12 | [4] 0.055 | [5] -0.002 | [6] 0.003 | [7] 0.021 | silmitasertib 0.001 | [8] 0.001 | entospletinib -0.012

MYOM1 (UniProt P52179)
UniProt P52179, sequence (P52179 whole entry, looked up): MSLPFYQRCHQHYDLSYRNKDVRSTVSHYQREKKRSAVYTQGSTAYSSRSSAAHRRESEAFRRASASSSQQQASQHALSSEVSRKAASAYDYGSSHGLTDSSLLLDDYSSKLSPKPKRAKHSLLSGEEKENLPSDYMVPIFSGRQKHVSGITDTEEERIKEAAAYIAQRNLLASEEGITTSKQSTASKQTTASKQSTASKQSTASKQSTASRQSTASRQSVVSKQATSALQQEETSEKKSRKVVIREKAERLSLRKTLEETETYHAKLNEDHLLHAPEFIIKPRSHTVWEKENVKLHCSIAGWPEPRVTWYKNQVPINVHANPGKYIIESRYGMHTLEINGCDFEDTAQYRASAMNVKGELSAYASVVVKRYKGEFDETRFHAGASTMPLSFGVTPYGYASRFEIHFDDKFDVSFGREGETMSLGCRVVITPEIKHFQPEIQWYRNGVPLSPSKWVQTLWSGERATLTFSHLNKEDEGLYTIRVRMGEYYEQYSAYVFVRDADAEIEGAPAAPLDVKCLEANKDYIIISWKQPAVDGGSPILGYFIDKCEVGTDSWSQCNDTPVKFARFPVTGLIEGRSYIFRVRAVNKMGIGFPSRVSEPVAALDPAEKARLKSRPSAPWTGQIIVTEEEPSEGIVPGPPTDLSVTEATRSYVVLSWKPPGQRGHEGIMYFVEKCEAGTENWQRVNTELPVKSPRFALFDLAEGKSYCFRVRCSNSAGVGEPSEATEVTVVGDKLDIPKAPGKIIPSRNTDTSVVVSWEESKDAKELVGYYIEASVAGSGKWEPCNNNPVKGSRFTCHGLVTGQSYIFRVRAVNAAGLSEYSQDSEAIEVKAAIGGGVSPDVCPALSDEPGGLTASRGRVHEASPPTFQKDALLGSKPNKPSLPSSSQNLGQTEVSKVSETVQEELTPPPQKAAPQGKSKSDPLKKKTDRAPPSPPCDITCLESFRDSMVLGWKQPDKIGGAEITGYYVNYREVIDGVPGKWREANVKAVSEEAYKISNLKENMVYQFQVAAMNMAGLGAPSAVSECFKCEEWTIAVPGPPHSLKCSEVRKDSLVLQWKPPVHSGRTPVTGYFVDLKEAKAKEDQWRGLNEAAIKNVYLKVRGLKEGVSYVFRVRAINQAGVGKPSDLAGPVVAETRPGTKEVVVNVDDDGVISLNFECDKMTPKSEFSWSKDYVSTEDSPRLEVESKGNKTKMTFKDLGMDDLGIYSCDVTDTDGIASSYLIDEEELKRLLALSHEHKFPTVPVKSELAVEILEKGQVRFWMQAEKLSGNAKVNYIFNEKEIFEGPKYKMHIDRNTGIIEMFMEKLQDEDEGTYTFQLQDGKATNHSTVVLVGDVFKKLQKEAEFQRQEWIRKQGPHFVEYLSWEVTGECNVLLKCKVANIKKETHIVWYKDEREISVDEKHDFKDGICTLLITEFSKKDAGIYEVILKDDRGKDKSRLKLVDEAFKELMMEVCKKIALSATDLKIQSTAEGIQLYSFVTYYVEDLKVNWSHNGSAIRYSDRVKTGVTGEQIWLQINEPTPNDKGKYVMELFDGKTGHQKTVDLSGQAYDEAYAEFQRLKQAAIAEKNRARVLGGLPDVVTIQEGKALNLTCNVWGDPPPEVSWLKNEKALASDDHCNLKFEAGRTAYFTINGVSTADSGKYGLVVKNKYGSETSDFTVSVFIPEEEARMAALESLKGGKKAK
inactive: nilotinib -0.127 | [1] -0.078 | dasatinib 0.058 | [2] 0.039 | [3] 0.023 | quisinostat 0.115 | tipifarnib 0.01 | [4] 0.083 | [5] -0.016 | [6] -0.035 | [7] 0.062 | vorinostat 0.055 | silmitasertib 0.014 | [8] 0.292 | entospletinib 0.028

MYD88 isoform 6 (UniProt Q99836)
UniProt Q99836, sequence (Q99836 whole entry, looked up): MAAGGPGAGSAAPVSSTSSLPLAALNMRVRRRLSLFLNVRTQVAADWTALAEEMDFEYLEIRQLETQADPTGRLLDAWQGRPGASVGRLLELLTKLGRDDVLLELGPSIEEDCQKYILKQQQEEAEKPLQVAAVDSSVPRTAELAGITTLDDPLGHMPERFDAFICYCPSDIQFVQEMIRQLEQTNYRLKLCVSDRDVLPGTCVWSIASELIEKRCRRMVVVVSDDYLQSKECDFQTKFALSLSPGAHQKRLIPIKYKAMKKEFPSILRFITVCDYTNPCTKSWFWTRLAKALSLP
active: vorinostat -0.366
inactive: nilotinib -0.003 | [1] 0.001 | dasatinib -0.021 | [2] -0.027 | [3] 0.024 | quisinostat -0.033 | tipifarnib 0.004 | [4] 0 | [5] 0.03 | [6] 0.054 | [7] -0.005 | silmitasertib 0.023 | [8] -0.05 | entospletinib 0.033

NEK7 (UniProt Q8TDX7)
UniProt Q8TDX7, sequence (Q8TDX7 whole entry, looked up): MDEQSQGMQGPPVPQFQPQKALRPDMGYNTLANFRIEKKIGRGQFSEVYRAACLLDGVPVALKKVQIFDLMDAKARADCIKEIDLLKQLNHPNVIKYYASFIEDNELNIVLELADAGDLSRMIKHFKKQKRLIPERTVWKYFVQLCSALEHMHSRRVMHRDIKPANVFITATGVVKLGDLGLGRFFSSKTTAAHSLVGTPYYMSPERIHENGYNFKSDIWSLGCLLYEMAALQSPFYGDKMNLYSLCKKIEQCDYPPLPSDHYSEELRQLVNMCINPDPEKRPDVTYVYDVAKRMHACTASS
inactive: nilotinib 0.003 | [1] 0.016 | dasatinib -0.03 | [2] 0.045 | [3] 0.168 | quisinostat -0.018 | tipifarnib -0.006 | [4] 0.033 | [5] 0.018 | [6] 0.01 | [7] -0.037 | silmitasertib 0.105 | [8] 0.003 | entospletinib 0.012
active: vorinostat -0.338
